Laboratory results as given in PubChem BioAssay (NCATS).
Results filed as inconclusive are left out. Calls of active or inactive are those of the source. Unless noted, calls come from the whole dose curve; as a rule, active = well fitted curve in either direction with a large enough effect (not every such curve was filed as active); inconclusive = small, poorly fitted or top-dose-only effect, or another doubt; inactive = flat fitted curve, though single readings scatter.

What was measured:
[1] = molecular target: Lysosomal acid glucosylceramidase (Homo sapiens) (UniProt P04062); test: Glucocerebrosidase-p2 (AID 348; in the data active = potency below about 10 µM; note: potency is the fitted concentration of half-maximal effect); conditions: purified GBA, blue fluorogenic substrate, 40 min
Lysosomal acid glucosylceramidase (Homo sapiens), sequence (P04062 whole entry, looked up): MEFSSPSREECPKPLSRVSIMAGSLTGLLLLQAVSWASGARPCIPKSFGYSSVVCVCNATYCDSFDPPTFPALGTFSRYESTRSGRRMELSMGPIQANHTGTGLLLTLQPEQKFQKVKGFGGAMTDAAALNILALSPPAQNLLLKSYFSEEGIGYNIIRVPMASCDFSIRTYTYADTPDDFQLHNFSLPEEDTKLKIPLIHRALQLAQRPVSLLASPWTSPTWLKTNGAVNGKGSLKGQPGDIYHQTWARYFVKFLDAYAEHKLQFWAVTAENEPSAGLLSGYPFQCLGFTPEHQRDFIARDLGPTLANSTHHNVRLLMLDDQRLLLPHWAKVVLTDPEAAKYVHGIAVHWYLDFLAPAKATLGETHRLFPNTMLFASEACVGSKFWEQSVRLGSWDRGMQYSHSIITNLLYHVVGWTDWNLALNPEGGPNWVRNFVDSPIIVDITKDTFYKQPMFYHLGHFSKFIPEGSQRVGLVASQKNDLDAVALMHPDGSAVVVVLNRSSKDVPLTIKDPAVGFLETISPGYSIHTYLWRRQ
Outline: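 Normal human glucocerebrosidase (0.2 nM) with blue fluorogenic substrate (80 uM final) in citrate/phosphate pH 5.9 with 10mM sodium taurocholate, 0.01% tween-20; 40 min RT, NaOH/glycine stop; fluorescence Ex 365/Em 440; AC50 from a titration from 0.6 nM upwards.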

[2] = AP1 Signaling Pathway (AID 357); conditions: ME-180 AP-1-bla reporter, EGF-induced, beta-lactamase ratio, 5 h; at 7.69 µM (top of the series) unless noted;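 note: ME-180 reporter cells stimulated with EGF at its EC50 level; % is set by controls: 0 for no effect and ±100 for the full control effect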
Outline: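 Cells are seeded overnight, exposed to compound titrations and an EC50 level of EGF for 5 hours at 37 °C, then loaded with CCF4 dye for 2.5 hours. Beta-lactamase activity under the AP-1 element is read as a blue/green ratio.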

[3] = Stat Signaling Pathway (AID 446); conditions: ME-180 SIE beta-lactamase reporter, IL-6 stimulated, 5 h; at 7.69 µM (top of the series) unless noted;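 note: ME-180 cervical cancer cells given 40 pM IL-6 alongside compound; SIE-controlled beta-lactamase reporter measured as 460/530 nm FRET emission ratio; % is set by controls: 0 for no effect and ±100 for the full control effect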
Outline: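 Normalization used AC90 stimulation (300 pM IL-6) and AC90 inhibition (125 nM pan-JAK inhibitor at 40 pM IL-6). The underlying signal is SIE-driven beta-lactamase in ME-180 cells after 5 h IL-6 exposure with compound.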

[4] = molecular target: Glucocorticoid receptor (Homo sapiens) (UniProt P04150); test: GR-GFP Redistribution (AID 450;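 active = compounds whose dose series gives a full or clear partial fitted curve of increased nuclear translocation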; note: potency is the fitted concentration of half-maximal effect); conditions: U2OS GR-GFP nuclear translocation, laser cytometry, 2 h
Glucocorticoid receptor (Homo sapiens), sequence (P04150 whole entry, looked up, the tested form may be a part): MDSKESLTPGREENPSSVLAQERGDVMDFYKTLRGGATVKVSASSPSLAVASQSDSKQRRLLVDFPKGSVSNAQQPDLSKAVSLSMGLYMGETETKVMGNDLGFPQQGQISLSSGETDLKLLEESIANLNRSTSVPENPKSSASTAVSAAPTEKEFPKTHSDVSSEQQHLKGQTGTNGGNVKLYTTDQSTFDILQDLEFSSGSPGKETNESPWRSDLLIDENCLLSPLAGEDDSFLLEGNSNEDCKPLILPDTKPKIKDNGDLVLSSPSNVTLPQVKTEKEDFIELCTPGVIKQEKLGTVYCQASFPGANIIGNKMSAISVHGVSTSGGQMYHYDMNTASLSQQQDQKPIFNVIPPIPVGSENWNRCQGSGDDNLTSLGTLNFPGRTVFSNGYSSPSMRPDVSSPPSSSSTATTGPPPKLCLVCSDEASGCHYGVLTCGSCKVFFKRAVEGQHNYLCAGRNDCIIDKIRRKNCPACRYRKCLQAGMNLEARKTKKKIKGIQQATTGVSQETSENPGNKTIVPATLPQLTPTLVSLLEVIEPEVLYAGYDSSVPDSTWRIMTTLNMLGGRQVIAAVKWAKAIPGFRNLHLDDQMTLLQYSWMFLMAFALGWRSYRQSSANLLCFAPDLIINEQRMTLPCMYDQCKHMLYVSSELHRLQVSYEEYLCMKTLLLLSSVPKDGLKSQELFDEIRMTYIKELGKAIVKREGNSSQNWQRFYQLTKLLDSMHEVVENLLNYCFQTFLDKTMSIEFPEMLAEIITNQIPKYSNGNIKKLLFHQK

[5] = molecular target: Glucocorticoid receptor (Homo sapiens) (UniProt P04150); test: GR-EFC Redistribution (AID 451; calls by dose curve; note: potency is the fitted concentration of half-maximal effect); conditions: CHO-K1 GR-EFC translocation, beta-gal luminescence, 2 h
Outline: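 Translocation of GR-ED fusion to nuclear EA restores b-gal, read by luminescence after 1 h room-temperature detection. Engineered CHO-K1 biosensor cells, 1,000/well, exposed 2 h at 37 C to titrations up to 46 uM final.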

[6] = molecular target: Mitogen-activated protein kinase 10 (Mus musculus) (UniProt Q61831); test: JNK3 AlphaScreen Assay (AID 530); conditions: JNK3 lysate, c-Jun phosphorylation; series mostly up to 11.4 µM;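 note: kinase came from lysate of stimulated human HepG2 cells; signal reports phosphorylation of biotinylated GST-cJun 1-79 at Ser73 with 10 µM ATP; % is set by controls: 0 for no effect and ±100 for the full control effect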
Outline: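 qHTS titrations with 15 min compound pre-incubation before adding ATP (10 uM final). Read-out: AlphaScreen of Ser73-phosphorylated biotin-GST-cJun using HepG2 lysate JNK3 activated by IL-1β and TNFα.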

[7] = molecular target: 3',5'-cyclic-AMP phosphodiesterase 4B (Homo sapiens) (UniProt Q07343); test: qHTS Assay for Inhibitors of PDE-IV (AID 607; active = well fitted activation curve with a large enough effect in the main read-out, with a control signal flat, not every such curve was filed as active; note: % of control where 0% means no effect); conditions: HEK293 ACTOne CNG channel cells, membrane potential fluorescence; series mostly up to 22.9 µM
3',5'-cyclic-AMP phosphodiesterase 4B (Homo sapiens), sequence (Q07343 whole entry, looked up): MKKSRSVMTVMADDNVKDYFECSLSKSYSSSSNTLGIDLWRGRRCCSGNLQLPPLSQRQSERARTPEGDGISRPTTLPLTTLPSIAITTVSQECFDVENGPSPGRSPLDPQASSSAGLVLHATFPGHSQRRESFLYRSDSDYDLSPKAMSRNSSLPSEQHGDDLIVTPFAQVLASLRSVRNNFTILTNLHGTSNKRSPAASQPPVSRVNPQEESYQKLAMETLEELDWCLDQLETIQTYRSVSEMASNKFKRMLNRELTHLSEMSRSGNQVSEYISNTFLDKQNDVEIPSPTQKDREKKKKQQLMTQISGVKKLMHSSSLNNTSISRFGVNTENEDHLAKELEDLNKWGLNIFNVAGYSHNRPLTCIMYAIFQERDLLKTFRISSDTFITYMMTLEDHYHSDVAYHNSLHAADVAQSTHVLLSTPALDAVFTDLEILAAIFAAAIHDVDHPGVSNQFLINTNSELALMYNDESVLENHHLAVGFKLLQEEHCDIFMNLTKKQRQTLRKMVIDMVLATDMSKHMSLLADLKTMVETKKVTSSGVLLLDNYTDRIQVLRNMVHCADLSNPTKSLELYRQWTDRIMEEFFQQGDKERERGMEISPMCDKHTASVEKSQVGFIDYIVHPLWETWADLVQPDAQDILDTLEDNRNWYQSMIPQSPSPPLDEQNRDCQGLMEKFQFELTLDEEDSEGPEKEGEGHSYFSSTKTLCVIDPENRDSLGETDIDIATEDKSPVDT
Outline: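 HEK293 ACTOne cells with CNG channel (1000/well), endogenous PDE4; membrane potential dye, compounds up to 22.9 uM final. Fluorescence Ex 535/Em 590; RO 20-1724 (100 uM final) as reference.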

[8] = molecular target: Cytochrome P450 3A4 (Homo sapiens) (UniProt P08684); test: qHTS Assay for Activators of Cytochrome P450 3A4 (AID 885; active = well fitted curve in the direction sought with a large enough effect; an effect the other way counts as inactive or inconclusive; note: nearly all actives have a fitted effect of over 65% in size); conditions: recombinant CYP3A4, Luciferin-PPXE luminescence, 60 min; series mostly up to 11.4 µM
Cytochrome P450 3A4 (Homo sapiens), sequence (P08684 whole entry, looked up): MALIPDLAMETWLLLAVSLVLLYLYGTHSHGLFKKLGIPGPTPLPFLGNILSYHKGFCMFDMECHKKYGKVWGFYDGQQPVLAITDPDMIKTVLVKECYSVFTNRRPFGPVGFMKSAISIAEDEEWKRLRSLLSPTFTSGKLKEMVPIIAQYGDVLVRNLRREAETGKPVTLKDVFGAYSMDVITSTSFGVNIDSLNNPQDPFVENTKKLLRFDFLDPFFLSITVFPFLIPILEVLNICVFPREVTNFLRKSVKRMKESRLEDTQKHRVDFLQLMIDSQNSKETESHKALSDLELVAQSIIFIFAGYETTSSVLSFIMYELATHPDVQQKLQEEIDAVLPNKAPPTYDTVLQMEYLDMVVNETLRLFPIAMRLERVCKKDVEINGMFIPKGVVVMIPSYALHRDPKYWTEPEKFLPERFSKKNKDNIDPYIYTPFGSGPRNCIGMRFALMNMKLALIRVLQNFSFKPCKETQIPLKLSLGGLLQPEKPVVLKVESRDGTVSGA
Outline: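 Human CYP3A4 dealkylates Luciferin-PPXE to luciferin, which luciferase detection converts to light. Substrate was at its KM (25uM), buffer 200mM KPO4, reaction 60 min at RT.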

[9] = Confirmation and Secondary Assay for Modulators of Hemoglobin Beta Chain Splicing at IVS2 654 locus (AID 910; active = well fitted curve in the direction sought with a large enough effect; an effect the other way counts as inactive or inconclusive;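 note: HeLa cells stably carrying EGFP split by mutant beta-globin IVS2-654 intron; per-well total GFP intensity by laser scanning cytometry after 2-day treatment; % of control where 0% means no effect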); conditions: HeLa EGFP-654 splicing reporter, GFP fluorescence, 48 h; series mostly up to 38.3 µM
Outline: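 Readout: per-well total peak green fluorescence (488 nm ex, 500–520 nm em) from objects 5–250 µm, reflecting correct splicing of an EGFP-654 reporter. Compounds were applied for 2 days at 37 °C to overnight-plated HeLa EGFP-654 cells; controls were DMSO and 500 nM IVS2-654 PNA.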

[10] = molecular target: Ubiquitin carboxyl-terminal hydrolase 1 (Homo sapiens) (UniProt O94782); test: Inhibitors of USP1/UAF1: Pilot qHTS (AID 504865; active = well fitted curve in the direction sought with a large enough effect; an effect the other way counts as inactive or inconclusive; note: potency is the fitted concentration of half-maximal effect; nearly all actives have a fitted effect of over 35% in size); conditions: purified USP1/UAF1, Ub-rhodamine cleavage fluorescence; series mostly up to 114 µM
Ubiquitin carboxyl-terminal hydrolase 1 (Homo sapiens), sequence (O94782 whole entry, looked up): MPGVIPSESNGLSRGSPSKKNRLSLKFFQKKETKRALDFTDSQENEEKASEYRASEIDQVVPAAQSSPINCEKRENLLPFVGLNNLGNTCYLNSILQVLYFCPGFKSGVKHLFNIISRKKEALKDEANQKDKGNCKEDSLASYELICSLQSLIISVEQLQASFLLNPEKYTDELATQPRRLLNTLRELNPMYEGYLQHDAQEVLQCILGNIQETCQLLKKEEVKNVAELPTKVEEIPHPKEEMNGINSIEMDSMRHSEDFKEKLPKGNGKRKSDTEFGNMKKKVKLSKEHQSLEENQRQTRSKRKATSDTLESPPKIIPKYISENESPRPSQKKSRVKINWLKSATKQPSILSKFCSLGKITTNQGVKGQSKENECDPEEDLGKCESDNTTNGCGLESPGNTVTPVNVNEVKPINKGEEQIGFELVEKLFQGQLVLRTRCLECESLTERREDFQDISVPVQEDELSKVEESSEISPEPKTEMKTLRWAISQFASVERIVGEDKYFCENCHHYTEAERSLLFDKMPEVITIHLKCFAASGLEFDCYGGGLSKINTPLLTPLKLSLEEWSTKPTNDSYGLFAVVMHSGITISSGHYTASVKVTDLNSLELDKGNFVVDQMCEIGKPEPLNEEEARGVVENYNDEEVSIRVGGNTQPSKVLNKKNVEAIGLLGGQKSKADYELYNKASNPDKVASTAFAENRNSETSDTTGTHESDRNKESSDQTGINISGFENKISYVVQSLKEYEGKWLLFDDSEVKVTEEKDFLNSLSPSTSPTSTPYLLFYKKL
Outline: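 Kinetic fluorescence assay: 1nM USP1/UAF1, 15 min compound preincubation, then 150nM Ub-Rho; 480/540 nm.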

[11] = qHTS Assay for Identification of Small Molecule Agonists for Hypoxia Response Element Signaling Pathway (AID 914; active = well fitted activation curve with a large enough effect in the signal ratio, with a control signal flat, not every such curve was filed as active; the % refers to the signal ratio; note: % of control where 0% means no effect); conditions: ME-180 (cervical carcinoma) HRE-bla reporter, beta-lactamase ratio, CoCl2, 17 h; activation: hits give high values
Outline: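 HRE-bla ME-180 assay for agonist-like enhancement of an EC50 CoCl2 stimulus: 17 h at 37 degrees Celsius, CCF4 for 2.5 h, ratiometric 460/530 nm signal converted to %Activity and fitted to AC50.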

[12] = molecular target: Cytochrome P450 2D6 (Homo sapiens) (UniProt P10635); test: qHTS Assay for Inhibitors and Substrates of Cytochrome P450 2D6 (AID 891; active = well fitted curve in the direction sought with a large enough effect; an effect the other way counts as inactive or inconclusive; note: potency is the fitted concentration of half-maximal effect; nearly all actives have a fitted effect of over 60% in size); conditions: recombinant CYP2D6, luciferin-ME EGE luminescence; series mostly up to 11.4 µM
Cytochrome P450 2D6 (Homo sapiens), sequence (P10635 whole entry, looked up): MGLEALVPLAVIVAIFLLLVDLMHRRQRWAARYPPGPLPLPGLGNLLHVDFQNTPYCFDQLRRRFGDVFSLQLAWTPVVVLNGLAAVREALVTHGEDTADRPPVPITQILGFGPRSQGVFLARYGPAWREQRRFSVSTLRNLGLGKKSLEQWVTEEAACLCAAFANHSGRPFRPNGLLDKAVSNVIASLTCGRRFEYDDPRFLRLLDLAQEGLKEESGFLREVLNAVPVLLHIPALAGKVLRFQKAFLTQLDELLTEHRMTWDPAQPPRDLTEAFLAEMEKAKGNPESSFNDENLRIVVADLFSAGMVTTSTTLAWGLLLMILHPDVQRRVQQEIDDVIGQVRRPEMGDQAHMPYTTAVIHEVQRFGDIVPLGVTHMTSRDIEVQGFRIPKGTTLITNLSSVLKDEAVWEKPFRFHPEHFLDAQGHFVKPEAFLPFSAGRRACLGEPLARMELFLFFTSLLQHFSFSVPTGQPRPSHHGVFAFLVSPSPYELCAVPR
Outline: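 Luminescent read-out of luciferin formed by 5 nM human CYP2D6 demethylating 30 uM Luciferin-ME EGE (Km level) over 60 min at room temperature after NADPH regeneration addition. Data normalized to full inhibition by 1.43 uM quinidine.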

NS(=O)(=O)c1ccc(N=Nc2ncccc2O)cc1
inactive: Potency [1] > 11.4 µM | activity change, negative = inhibition [2] 7.11% | activity, negative = inhibition [3] 5.47% | Potency [4] > 46 µM | Potency [5] > 9.22 µM | Potency [6] | Potency [7] | Potency [8]

CNc1ncnc(Sc2nc(N)nc3nc[nH]c23)c1[N+](=O)[O-]
inactive: Potency [1] > 11.4 µM | activity change, negative = inhibition [2] -9.31% | activity, negative = inhibition [3] 21.1% | Potency [4] > 46 µM | Potency [5] > 9.22 µM | Potency [6] | Potency [7]

CC1CCN(CC[S-])CC1.O.O.[Cl][Pt]
inactive: Potency [1] > 11.4 µM | activity change, negative = inhibition [2] 29.8% | Potency [4] > 46 µM | Potency [5] > 9.22 µM | Potency [6] | Potency [7]

c1ccc2c[n+](CCCC[n+]3ccc4ccccc4c3)ccc2c1
inactive: Potency [1] > 11.4 µM | activity change, negative = inhibition [2] 9.12% | Potency [4] > 46 µM | Potency [5] > 9.22 µM | Potency [6] | Potency [7]

c1cc(CSc2ncnc3nc[nH]c23)ccn1
inactive: Potency [1] > 11.4 µM | activity change, negative = inhibition [2] 10.4% | activity, negative = inhibition [3] -2.3% | Potency [4] > 46 µM | Potency [6] | Potency [7]

COc1ccc(CNc2nc(-c3ccccc3OC)nc3ccccc23)c(OC)c1
inactive: Potency [1] > 11.4 µM | activity change, negative = inhibition [2] -13.6% | activity, negative = inhibition [3] 16.1% | Potency [5] > 46 µM | Potency [6] | Potency [7] | outcome [9]
active: Potency [10] 20 µM

C[C@H](CCC(=O)O)[C@H]1CC[C@@H]2[C@H]3CC[C@H]4C[C@H](O)CC[C@@]4(C)[C@@H]3CC[C@@]21C
inactive: Potency [1] > 11.4 µM | activity change, negative = inhibition [2] 17.2% | activity, negative = inhibition [3] -10% | Potency [4] > 46 µM | Potency [5] > 9.22 µM | Potency [6] | Potency [7]

CC(C)(C)c1ccc(O)c(CN(Cc2cc(C(C)(C)C)ccc2O)c2ccccc2)c1
inactive: Potency [1] > 11.4 µM | activity change, negative = inhibition [2] 4.11% | activity, negative = inhibition [3] 2.48% | Potency [4] > 46 µM | Potency [5] > 9.22 µM | Potency [6] | Potency [7] | activation [11] 12.3%

c1ccc(CN2CC[C@@H](CNc3ncnc4ccccc34)C2)cc1
inactive: Potency [1] > 11.4 µM | activity change, negative = inhibition [2] 3.93% | activity, negative = inhibition [3] 8.92% | Potency [4] > 46 µM | Potency [5] > 9.22 µM | Potency [6] | Potency [7]
active: Potency [12] 0.794 µM
